MEKK2wt PB1 HTS = raises or lowers MEK5 binding to wildtype human MEKK2 PB1 domain; bead flow cytometry, Alexa488-MEK5 binding to MEKK2 WT; actives lie on both sides; binding response (% of control), % at 10 µM; hit rate 1.1% among 290,000; in the data active means binding response below about 67% or above about 130%
GRK2 aptamer HTS = inhibitors of human GRK2 displacing RNA aptamer; P25098; bead flow cytometry, FAM-aptamer displacement from GRK2; inhibition of aptamer binding, % at 10 µM; hit rate 0.59% among 330,000; AID 488847;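 active means inhibition of aptamer binding above 40%, roughly 3 SD of noise, on plates passing a quality check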;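 further: median bead fluorescence of bound FAM aptamer so fluorescent compounds give negative values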
Target sequence (P25098 whole entry, looked up): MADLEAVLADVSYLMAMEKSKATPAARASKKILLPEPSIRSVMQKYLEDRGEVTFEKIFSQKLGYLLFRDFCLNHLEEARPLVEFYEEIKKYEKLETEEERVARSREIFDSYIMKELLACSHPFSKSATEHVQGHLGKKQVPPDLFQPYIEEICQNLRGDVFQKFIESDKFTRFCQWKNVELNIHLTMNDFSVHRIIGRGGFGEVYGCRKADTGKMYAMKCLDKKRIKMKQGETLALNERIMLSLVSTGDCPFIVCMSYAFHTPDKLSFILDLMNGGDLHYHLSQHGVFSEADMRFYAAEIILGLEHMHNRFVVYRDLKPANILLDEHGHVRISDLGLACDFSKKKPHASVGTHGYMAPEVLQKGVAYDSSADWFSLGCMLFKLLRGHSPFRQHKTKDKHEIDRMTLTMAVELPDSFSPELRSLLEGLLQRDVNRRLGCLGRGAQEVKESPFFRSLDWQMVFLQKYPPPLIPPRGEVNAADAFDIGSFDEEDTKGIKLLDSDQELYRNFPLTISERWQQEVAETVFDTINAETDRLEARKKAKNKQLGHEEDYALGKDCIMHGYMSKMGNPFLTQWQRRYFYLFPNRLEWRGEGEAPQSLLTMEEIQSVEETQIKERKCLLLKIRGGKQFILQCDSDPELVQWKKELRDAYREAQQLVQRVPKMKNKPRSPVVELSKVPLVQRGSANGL
MEKK2 mut-MEK5 = signal of MEK5 binding to mutant human MEKK2 PB1 domain; bead flow cytometry, Alexa488-MEK5 binding to MEKK2 mutant; percent response, % at 10 µM; hit rate 0.35% among 290,000; AID 1530; in the data active means percent response above about 24%, passing the limit was not always enough
MEKK3 PB1 HTS = modulators (inhibitors or enhancers) of MEK5 binding to human MEKK3 PB1 domain; Q99759; bead-based flow cytometry, Alexa488-MEK5 binding to MEKK3; actives lie on both sides; 0 = blocked by unlabeled MEK5, 100 = vehicle; binding response (% of control), % at 10 µM; hit rate 1.4% among 290,000; AID 1529;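 active means binding response more than 3 SD above or below the average of its plate-row segment, actives on both sides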;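 further: Alexa488 bead fluorescence after subtracting the streptavidin-only scavenger bead signal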
MEKK2wt confirm = raises or lowers MEK5 binding to wildtype human MEKK2, retest. binding response (% of control), % at 10 µM. shares compounds with MEKK3 PB1 HTS. hit rate 2.4% among 5,900. bead flow cytometry, Alexa488-MEK5 binding to MEKK2 WT; actives lie on both sides; in the data active means binding response below about 16% or above about 210%; inactive means in between
MEKK2mut confirm = signal of MEK5 binding to mutant human MEKK2, retest; shares compounds with MEKK3 PB1 HTS; bead flow cytometry, Alexa488-MEK5 binding to MEKK2 mutant; percent response, % at 10 µM; hit rate 2% among 5,900; AID 1893; in the data active means percent response mostly above about 71%, no sharp cut-off; inactive means mostly below about 38%;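 further: higher means compound restores mutant binding toward wildtype level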
MEKK3-MEK5 inh = confirmation of inhibitors of MEK5 binding to human MEKK3. bead flow cytometry, Alexa488-MEK5 binding to MEKK3; hits give low values. binding response (% of control), % at 10 µM. shares compounds with MEKK3 PB1 HTS. hit rate 1.8% among 5,900. AID 1894;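 active means binding response below 72% of control, or above a set upper limit, though filed actives all read lower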;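 further: 100% = DMSO only wells and 0% = binding blocked by excess unlabeled MEK5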
Numbers without * were called inactive; · = no result given; [ ] = dose if it differs, or a comment. The list is not random: actives were taken first. Their share in the collection is about 2.5%.

SMILES	MEKK2wt PB1 HTS	GRK2 aptamer HTS	MEKK2 mut-MEK5	MEKK3 PB1 HTS	MEKK2wt confirm	MEKK2mut confirm	MEKK3-MEK5 inh
Nc1nonc1-n1nnc(C(=O)N/N=C/c2ccc(O)cc2)c1CN1CCCCCC1	·	6	·	·	·	·	·
O=C1S/C(=C/c2ccccc2)C(=O)N1CC(O)Cn1c2ccccc2c2ccccc21 (stereo not drawn)	91	2	-1	75*[inhibitor]	89	-6	81
CCC(=O)Oc1ccc(C(=O)Nc2c[nH]c(=O)[nH]c2=O)cc1	92	2	-1	69*[inhibitor]	97	-5	103
O=C(Nc1cc(C(F)(F)F)ccc1F)C1CCCCC1	80	0	-18	72*[inhibitor]	92	-4	94
O=C1N(Cc2cccc(Cl)c2)C[C@@H]2C[C@@H](c3c[nH]c4ccccc34)N3CCC[C@@]123	·	0	22	63*[inhibitor]	84	-10	72
COc1ccc(C(=O)NC(=O)Nc2cc(C)ccn2)cc1	100	0	-1	95	·	·	·
CCOC(=O)C1CCN(S(=O)(=O)c2ccc3c(c2)CC(C)N3C(=O)C2CC2)CC1 (stereo not drawn)	101	1	4	98	·	·	·
Cc1cc(C(=O)COC(=O)CC2Sc3ccccc3NC2=O)c(C)n1-c1ccccc1 (stereo not drawn)	105	1	0	136*	93	-10	96
CCOC(=O)c1ccc(N2CCN(c3ccc(F)cc3)CC2)c(NC(=O)Nc2cccc(OC)c2)c1	107	0	0	90	·	·	·
COc1ccc(-c2cnnc(N/N=C/c3ccc(O)cc3)n2)cc1	117	1	0	128*	102	3	100
C=CCN1c2ccccc2[C@]23C[C@@H](C(=O)OC)N(C(=O)C4CCC4)C2=NC(C(=O)OC)=C(C(=O)OC)[C@H]13	79	2	0	91	·	·	·
O=C(Nc1ccccc1)Nc1cccc(Cl)c1Cl	95	2	-4	85	·	·	·
Cc1cc(C2N=C(N)Nc3nc4ccccc4n32)c(C)n1-c1ccccc1Cl (stereo not drawn)	138*	0	26*	113	148	17	96
O=C(NNc1ccc(F)cc1)c1c(F)cccc1Cl	100	2	-9	102	·	·	·
O=C(NC(Nc1ccc(F)cc1)(C(F)(F)F)C(F)(F)F)c1cccnc1	93	0	-1	53*[inhibitor]	106	6	104
CCCc1ccc(C#N)c(SC2CC(=O)N(c3ccc(OC)cc3)C2=O)n1 (stereo not drawn)	94	1	-9	98	·	·	·
CN(C)CCCN(C(=O)c1nc2ccccc2s1)c1nc2ccc(F)cc2s1	·	0	·	·	·	·	·
Cc1ccc(SCCc2cc[n+](CC(=O)c3ccccc3)cc2)cc1	143*	0	-3	101	153	36	96
CCOC(=O)Cn1c(COc2ccccc2OC)[n+](C)c2ccccc21	·	0	·	·	·	·	·
Cc1ccc(C)c(Nc2nc3c(S(=O)(=O)c4ccccc4)nnn3c3ccccc23)c1	108	0	0	107	·	·	·
O=S(=O)(NC1CC2CCC1C2)c1ccc2c(c1)OCCO2 (stereo not drawn)	3.0*[inhibitor]	1	-26	2.0*[inhibitor]	96	1	102
Cn1nc(C(F)(F)F)c(C(=O)Nc2ccc(C(F)(F)F)cc2)c1Cl	99	11	-3	98	·	·	·
Cc1ccc(C2CC(C(F)(F)F)n3nc(C(=O)NCc4ccco4)cc3N2)cc1 (stereo not drawn)	98	1	-3	101	·	·	·
O=C(NCC1CCN(Cc2ccc(F)cc2)CC1)C1CCCN(c2ncnc3c2nc2n3CCCCC2)C1 (stereo not drawn)	107	0	3	98	·	·	·
O=C1C=C(Nc2ccc(O)cc2)CC(c2ccco2)C1 (stereo not drawn)	90	3	1	98	·	·	·
SMILES	MEKK2wt PB1 HTS	GRK2 aptamer HTS	MEKK2 mut-MEK5	MEKK3 PB1 HTS	MEKK2wt confirm	MEKK2mut confirm	MEKK3-MEK5 inh
Cc1cc(C)c(S(=O)(=O)n2c([N+](=O)[O-])cnc2C)cc1C	101	2	3	83	·	·	·
O=C(CN(c1ccccc1)S(=O)(=O)c1ccccc1)NCCSCc1ccco1	109	0	5	105	·	·	·
COc1ccc(N2C(=O)CC(Sc3nc(C)cc(C)c3C#N)C2=O)cc1 (stereo not drawn)	-7.0*[inhibitor]	0	-3	1.0*[inhibitor]	102	2	106
CCOc1ccc(C2=C/C(=C/c3cccnc3)C(=O)O2)cc1	84	1	-2	82*[inhibitor]	37	-17	59*
N#Cc1c(N)nc2c(c1-c1ccc(F)cc1)CCC2	100	0	0	100	·	·	·
C#CCOCCOCCOCCNc1nc(N2CCN(C(=O)[C@H]([C@@H](C)CC)n3cc([C@@H](N)Cc4ccc(O)cc4)nn3)CC2)nc(N2CCN(C(=O)[C@H](CCCCN)n3cc([C@@H](N)CO)nn3)CC2)n1	171*	0	46	110	189	132*	113
O=C(CCSCc1ccccc1Cl)NC1CCCC1	2.0*[inhibitor]	1	-15	2.0*[inhibitor]	107	3	104
CC1(C)CC(=O)c2cc(OCC(=O)NCCCN3CCN(c4ccc(F)cc4)CC3)ccc2O1	144*	0	20	109	122	11	101
COC(/C=C/Nc1ccc(OC)cc1)=C(C#N)C#N	101	2	2	104	·	·	·
Cc1ccc2c(c1)c1c(n2CC(O)CN2CCCCCC2)CCCC1 (stereo not drawn)	123	0	14	106	·	·	·
COc1ccccc1-c1ccc(NC2CCCCC2)nn1	83	0	-8	81*[inhibitor]	103	3	103
Cc1ccc(C)c(N=Nc2ccc(O)c3ncccc23)c1	84	3	-10	102	·	·	·
O=S(=O)(c1cccc(F)c1)N1CCN(Cc2ccc3c(c2)OCO3)CC1	68	2	-7	58*[inhibitor]	104	10	107
CCOC(=O)Cc1csc(NC(=O)CC(C)(C)CC(=O)O)n1	131	4	25	128*	97	-2	100
O=c1c(Cl)c(N2CCN(c3ccc(F)cc3)CC2)cnn1C12CC3CC(CC(C3)C1)C2	100	4	0	148*	119	18	110
COCCCNC(=S)NNC(=O)c1ccoc1C	101	4	-3	74*[inhibitor]	105	1	102
CC(=O)c1cccc(S(=O)(=O)N2CCC(C(=O)N(C)Cc3ccc(Cl)s3)CC2)c1	·	11	·	·	·	·	·
O=C(CSCc1ccc(Cl)c(Cl)c1)Nc1c[nH]c(=O)[nH]c1=O	104	0	0	71*[inhibitor]	105	-2	103
CCOc1ccccc1CN1CCN(C2CCN(c3ccccc3F)CC2)CC1CCO (stereo not drawn)	80	0	-8	75*[inhibitor]	102	-4	104
COc1ccc(/C=C/C(=O)NCCn2c(C)cc3ccccc32)cc1OC	83	0	5	67*[inhibitor]	110	11	103
CC1CC(=O)Nc2ccccc2N1C(=O)CN1CCN(c2ccccc2)CC1 (stereo not drawn)	-5.0*[inhibitor]	1	-4	94	99	-5	99

Screens as filed in PubChem BioAssay.
